The list is not random: actives were taken first. Their share in the collection is about 8.9%.
KB-V1 MDR tox = qHTS assay for MDR1-selective chemotherapeutics: Primary screen using the drug-selected MDR subline cells KB-V1. AID 1347076, 2019. KB-V1 MDR cells viability, CellTiter-Glo, 72 h. hit rate 3.4% among 400,000. Potency, µM (top dose mostly 46.1 µM), usual class: cytotoxic; further: potency means the concentration at half of the fitted maximal effect; on the % scale 0 is the no-effect control and ±100 the full control effect; nearly all actives have a fitted effect of over 60% in size
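KB-V1 MDR subline cells in DMEM (phenol-red free, 10% FBS) exposed to compounds in qHTS concentration series for 72 h at 37 degrees C. Viability read by CellTiter-Glo luminescence; concentration-effect curves fitted after normalization and correction.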
D3 antag = qHTS of D3 Dopamine Receptor Antagonist: qHTS. D(3) dopamine receptor (Homo sapiens), P35462. max response, negative = inhibition, %. hit rate 2.5% among 360,000. D3R cells, DiscoveRx beta-arrestin luminescence, antagonist mode; stronger effect = lower value; in the data active means max response below about -50%; inconclusive means no clear call, values can overlap the other calls; further: on the % scale 0 is the no-effect control and ±100 the full control effect
Target sequence (P35462 whole entry, looked up): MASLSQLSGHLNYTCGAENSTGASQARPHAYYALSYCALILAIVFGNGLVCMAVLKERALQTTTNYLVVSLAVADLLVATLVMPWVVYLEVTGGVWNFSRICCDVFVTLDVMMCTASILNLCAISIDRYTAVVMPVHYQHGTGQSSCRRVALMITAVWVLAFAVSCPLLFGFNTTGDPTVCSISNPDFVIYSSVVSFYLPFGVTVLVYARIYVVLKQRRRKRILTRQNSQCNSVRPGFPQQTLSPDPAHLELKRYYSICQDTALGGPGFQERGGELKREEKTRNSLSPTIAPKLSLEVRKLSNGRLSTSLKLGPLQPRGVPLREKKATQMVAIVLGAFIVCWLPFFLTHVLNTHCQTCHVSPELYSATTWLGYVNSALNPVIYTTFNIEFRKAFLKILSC
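Cells plated overnight at 1500 cells/well, then exposed to library compounds with dopamine controls for 90 minutes at 37 degrees C. DiscoveRx reagent added for 30–60 minutes at room temperature; luminescence read, quantitative HTS format.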
KB-3-1 cytotox = qHTS assay for MDR1-selective chemotherapeutics: Primary screen using the parental adenocarcinoma cell KB-3-1; KB-3-1 viability, CellTiter-Glo ATP luminescence, 72 h; Potency, µM (top dose mostly 46.1 µM), actives largely listed as cytotoxic; hit rate 1.4% among 400,000; further: potency means the concentration at half of the fitted maximal effect; on the % scale 0 is the no-effect control and ±100 the full control effect; nearly all actives have a fitted effect of over 60% in size
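Parental KB-3-1 viability, qHTS format: 72 h compound exposure, 37 °C; CellTiter-Glo; media-only wells and DMSO plates as controls; concentration-effect fits on corrected data.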
SW480 rereplic = A quantitative high throughput screen for small molecules that induce DNA re-replication in SW480 colon adenocarcinoma cells; Potency, µM (highest dose often 46.1 µM), for inactives: at the top dose re-replication activation, most hits filed as activators; AID 624297, 2012; hit rate 1.8% among 340,000; SW480 DNA re-replication, Hoechst DNA content imaging, 48 h; further: potency means the concentration at half of the fitted maximal effect; % of control where 0% means no effect; nearly all actives have a fitted effect of over 55% in size
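Compounds, transferred as 23 nL by pin tool, were incubated with cells for 48 hr; DNA content per nucleus was then quantified by Hoechst staining and fluorescence plate imaging.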
DRD3 agonist = qHTS of D3 Dopamine Receptor Agonist: qHTS. D(3) dopamine receptor (Homo sapiens), P35462. D3R DiscoveRx beta-arrestin cells, luminescence, 90 min. max activation, %. hit rate 0.58% among 410,000; in the data active means max activation above about 30%; further: 0% is about no effect
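Agonist mode: compounds and dopamine controls were applied to plated cells for 90 min at 37 degrees C after an overnight attachment at 1500 cells/well. Luminescent read-out followed 30 - 60 minutes at room temperature with DiscoveRx detection reagent.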
MCF10A rereplic = A quantitative high throughput screen for small molecules that induce DNA re-replication in MCF 10a normal breast cells | MCF 10A DNA re-replication, Hoechst nuclear intensity, 48 h | Potency, µM (highest dose often 46.1 µM), for inactives: top-dose activity, positive = re-replication, actives largely listed as activators | hit rate 2.9% among 350,000 | AID 624296, 2012; further: potency means the concentration at half of the fitted maximal effect; % of control where 0% means no effect; nearly all actives have a fitted effect of over 50% in size
The depositor's hits bear a star; i = inactive; ? = inconclusive; · = not tested or not shown; [ ] = remark or other dose. Unless noted, the call rests on the fitted dose curve; in most records, active means well fitted curve in the direction sought with a large enough effect; inconclusive means small, poorly fitted or top-dose-only effect, or another doubt; inactive means no such curve, though single readings can be large; an effect the other way counts as inactive or inconclusive.

SMILES	KB-V1 MDR tox	D3 antag	KB-3-1 cytotox	SW480 rereplic	DRD3 agonist	MCF10A rereplic
Cc1cc(S(=O)(=O)N2CCC(NC(=O)C34CC5CC(CC(C5)C3)C4)CC2)ccc1-n1cnnn1	9.2µM*	30.2	i	2.0%	16.5	-1.3%
Cc1nnsc1C(=O)Oc1ccccc1Cl	i	·	i	·	9.1	·
Cn1c(SCCN2CCCCC2)nnc1-c1ccccc1Br	i	-63.3*	i	-1.9%	-4.0	3.7%
COC(=O)c1ccc(-c2nc(O)c(C)s2)cc1	i	-14.2	i	-1.2%	-4.1	-1.1%
CS(=O)(=O)N(Cc1ccc(C(=O)NCCSc2ccccn2)cc1)c1ccccc1	5.8µM*	5.0	i	2.2%	15.7	10.1%
CC(=O)NNC(=O)CCC(=O)Nc1ccccc1	i	-80.1*	i	?	2.1	-5.7%
CCOCCc1nn2c(=O)cc(COC(=O)c3ccccc3NC(=O)CC(C)C)nc2s1	i	·	?	·	3.2	·
Cc1ccc2sc(-c3ccc(NC(=O)/C=C\C(=O)O)cc3)nc2c1	i	8.0	i	?	0.9	23.1µM*
Cn1nccc1C(=O)Nc1sc2c(c1C#N)CCCC2	i	-17.1	i	2.3%	0.6	-13.3%
O=C(Nc1ccc(-c2nc3ccccc3[nH]2)cc1)c1ccc2c(c1)OCCO2	i	·	?	·	·	·
CCOC(=O)CSc1nc2c(sc(=S)n2Cc2ccco2)c(=O)n1-c1ccccc1	i	-5.0	i	-4.9%	-18.6	12.3%
CC[n+]1c(/C=C/Nc2ccccc2)sc2ccccc21	?	?	?	?	-2.2	31.2%
COC(=O)c1cccc(S(=O)(=O)N2CCC(C)CC2)c1	20.6µM*	-9.1	i	-3.0%	-0.7	4.3%
CCOc1ccc(-n2c(SCc3cc(=O)oc4cc(C)ccc34)nnc2-c2cccnc2)cc1	?	18.0	i	2.2%	4.9	1.5%
Nc1c(NC2CCCCC2)c2ccccc2oc1=O	16.4µM*	-4.4	i	2.3%	13.7	2.3%
C=CCc1cccc(/C=N/NC(=O)CCC(=O)Nc2ccc(F)cc2)c1O	i	-26.2	?	?	-34.2	17.6%
O=[N+]([O-])c1ccc(COc2ccc(-c3[nH]ncc3-c3ccccc3)c(O)c2)cc1	?	-29.6	?	·	5.4	?
Cc1cc2c(cc1C)C(c1cc(Br)ccc1F)CC(=O)N2 (configuration not stated)	13µM*	0.4	8.2µM*	?	2.4	7.31µM*
CC1CCN(S(=O)(=O)CCNC(=O)c2ccccc2)CC1	13µM*	0.0	i	-3.6%	3.0	8.0%
Cc1ccc(NC2=CC(=O)CC(C)(C)C2)cc1C	16.4µM*	17.8	i	-0.3%	12.1	2.4%
F[Si-2](F)(F)(F)(F)F	·	·	·	3.8%	-2.8	5.2%
Clc1nccc2c1ccc1ccccc12	i	·	i	·	·	·
CNC(=O)CSCc1cnn(-c2ccccc2)c1-n1cccc1	16.4µM*	26.3	i	-5.4%	6.3	2.7%
COCCNC(=O)c1ccc(C2SCC(=O)N2Cc2ccco2)cc1 (configuration not stated)	i	-2.2	i	-16.8%	0.8	-33.6%
Cc1cc(Sc2ncnc(N)c2[N+](=O)[O-])ncn1	?	-70.9*	4.61µM*	?	-26.8	2.91µM*
SMILES	KB-V1 MDR tox	D3 antag	KB-3-1 cytotox	SW480 rereplic	DRD3 agonist	MCF10A rereplic
Cc1ccc(-c2noc(CCCC(=O)NC3CCCCC3)n2)cc1	16.4µM*	4.3	?	1.5%	-2.2	9.5%
COc1ccc(NS(=O)(=O)c2ccc(N3CCCCS3(=O)=O)cc2)cc1Cl	i	·	?	·	-15.1	·
CCN1Cc2c(/C=C/c3ccccc3)nc3ccc(OC)cc3c2N(c2cccc(Cl)c2)C1	i	-23.8	?	27.6%	0.8	25.9µM*
N#CCc1ccc(NC(=O)Nc2cccc(Cl)c2)cc1	14.6µM*	-7.6	?	2.1%	0.9	21.9%
C=CCn1c(SCc2ccc(C(=O)Nc3ccccc3)cc2)nnc1-c1ccccc1	2.59µM*	-18.8	i	-0.1%	-9.1	2.2%
CCN(CC)S(=O)(=O)c1ccc(N2CCN(CCOc3ccc(OC)cc3)CC2)nc1	i	-6.4	i	10.4%	61.1*	?
O=C(Nc1nc2c(Cl)cccc2s1)c1ccc([N+](=O)[O-])o1	i	?	?	-4.5%[9.22 µM]	-9.7	?
COc1ccc2cnn(CCOc3cc(C)ccc3C(C)C)c(=O)c2c1OC	6.51µM*	-6.2	i	?	-6.3	?
C=CCOc1ccccc1CN(C(=O)CCl)c1ccc2c(c1)OCO2	?	10.0	?	5.17µM*	1.1	?
Cc1cccc(Nc2nc(N)nc(-c3oc4ccccc4c3C)n2)c1	20.6µM*	-4.9	?	18.4µM*	3.1	16.4µM*
COc1ccc2[nH]c(=S)[nH]c2c1	i	-28.4	i	1.7%	-4.3	0.3%
O=[N+]([O-])c1ccc(CSc2nc3ccccc3[nH]2)cc1	20.6µM*	6.8	i	1.6%	-5.2	3.9%
COc1cc(-c2onc3ccc(Br)cc23)cc(OC)c1OC	2.06µM*	-2.5	5.17µM*	18.4µM*	5.2	?
NC(N)=N/N=C/c1ccc(OS(=O)(=O)c2ccccc2)cc1	i	-5.7	i	5.8µM*	-5.9	18.4µM*
CCOC(=O)COc1ccc(C)cc1C(=O)c1ccn2nc(-c3ccc(F)cc3)cc2n1	i	·	i	·	8.1	·

Compound activity deposited in PubChem BioAssay by National Center for Advancing Translational Sciences (NCATS).
